Results filed as inconclusive are left out. A number with no mark means an inactive call. Active and inactive are the calls of the source. The call rests on the fitted dose curve; in most records, active means well fitted curve in the direction sought with a large enough effect; inconclusive means small, poorly fitted or top-dose-only effect, or another doubt; inactive means no such curve, though single readings can be large; an effect the other way counts as inactive or inconclusive. Where a SMILES comes first, the peptide text is derived from it. [ ]: non-standard residue; d: D form. pGlu = O=C1CC[C@@H](C(=O)O)N1

The nature of assay [1]: qHTS of pediatric cancer cell lines to identify multiple opportunities for drug repurposing: Primary screen for SK-N-MC cells (AID 1347093). Further: potency means the concentration at half of the fitted maximal effect. The essentials:
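Metabolically active cells were quantified by ATP-dependent luminescence (CellTiter-Glo, 15 min at room temperature) following 48 h treatment. Cells had been plated at 500-1,000 per well and settled for 5 h beforehand.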
For orientation: Quantitative high-throughput screening tests each substance at several concentrations.

Assay [2] can be described thus: qHTS of pediatric cancer cell lines to identify multiple opportunities for drug repurposing: Primary screen for BT-37 cells (AID 1347094). Further: potency means the concentration at half of the fitted maximal effect. The essentials:
(§1)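 Readout: CellTiter-Glo luminescence, 48 h treatment. Controls DMSO (neutral) and bortezomib 2.3 µM final (positive). Potency and efficacy taken from primary-screen concentration-response curves.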

Assay [3] in a line: qHTS of pediatric cancer cell lines to identify multiple opportunities for drug repurposing: Primary screen for NB-EBc1 cells (AID 1347095). Further: potency means the concentration at half of the fitted maximal effect. The essentials:
as §1

Assay [4] is described as follows: qHTS of pediatric cancer cell lines to identify multiple opportunities for drug repurposing: Primary screen for U-2 OS cells (AID 1347096). Further: nearly all actives have a fitted effect of over 50% in size. In short, it runs like this: (§2)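 Cells (500-1,000/well) rested 5 h, then received compounds for 48 h; metabolically active cells were measured by CellTiter-Glo luminescence. Final concentrations spanned up to 46 µM (MIPE, 11-point) or 0.59 nM-46 µM (NPC, 8-point) in primary screens, 11-point in follow-ups.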

Assay [5] can be described thus: qHTS of pediatric cancer cell lines to identify multiple opportunities for drug repurposing: Primary screen for Saos-2 cells (AID 1347097). Further: nearly all actives have a fitted effect of over 40% in size. Further: potency means the concentration at half of the fitted maximal effect. The essentials:
as §1

A short description of assay [6]: qHTS of pediatric cancer cell lines to identify multiple opportunities for drug repurposing: Primary screen for SK-N-SH cells (AID 1347098). Further: nearly all actives have a fitted effect of over 65% in size. Further: potency means the concentration at half of the fitted maximal effect. The essentials: as §2
Assay [7] in a line: qHTS of pediatric cancer cell lines to identify multiple opportunities for drug repurposing: Primary screen for NB1643 cells (AID 1347099). Further: nearly all actives have a fitted effect of over 50% in size. Further: potency means the concentration at half of the fitted maximal effect. In short, it runs like this: as §1
A short description of assay [8]: qHTS of pediatric cancer cell lines to identify multiple opportunities for drug repurposing: Primary screen for LAN-5 cells (AID 1347100). Further: potency means the concentration at half of the fitted maximal effect. The essentials:
as §2

Assay [9] is described as follows: qHTS of pediatric cancer cell lines to identify multiple opportunities for drug repurposing: Primary screen for Rh18 cells (AID 1347102). Further: nearly all actives have a fitted effect of over 65% in size. Further: potency means the concentration at half of the fitted maximal effect. The essentials:
as §2

A short description of assay [10]: qHTS of pediatric cancer cell lines to identify multiple opportunities for drug repurposing: Primary screen for BT-12 cells (AID 1347101). Further: nearly all actives have a fitted effect of over 25% in size. Further: potency means the concentration at half of the fitted maximal effect. The essentials:
as §2

Turning to `Cc1ccc(/C=N/n2c(-c3ccccc3)csc2=S)cc1`, the Potency result in assay [1], in [2], in [3], in assay [4], in assay [5] and in assay [6] was “inactive” in each case. Also, the Potency entry in [7], in [8] and in assay [9] was “inactive” throughout.
For `OCCCc1ccccc1`, the Potency entry in assay [1], in assay [2], in assay [3], in assay [4], in [5] and in assay [6] was “inactive” in each case. The Potency result in [8], in [10] and in [9] was “inactive” in each case.
Regarding `CC(C)(C)c1nnc(NS(=O)(=O)c2ccccc2)s1`, the Potency result in assay [1], in assay [2], in [3], in [4], in assay [5] and in assay [6] was “inactive” in each case. In addition, the Potency entry in assay [8], in assay [10] and in assay [9] was “inactive” throughout.
For the molecule `CCN(CC)CC(=O)Oc1ccc(NC(C)=O)cc1`, the Potency entry in [1], in assay [2], in assay [3], in [4], in assay [5] and in assay [6] was “inactive” each time. Also, the Potency entry in assay [7], in [10] and in assay [9] was “inactive” throughout.
Regarding `C[C@H](CN1CCCC1)C(=O)c1ccc(C(F)(F)F)cc1`, the Potency entry in [1], in assay [2], in assay [3], in assay [4], in assay [5] and in assay [6] was “inactive” throughout. The Potency result in [7] and in assay [9] was “inactive” throughout.
On to `CN1Cc2cc(C(=O)N3CCC(C4CCNCC4)CC3)ccc2NC(CC(=O)O)C1=O` (stereo not drawn), for which the Potency result in [1], in [2], in [3], in assay [4], in assay [5] and in assay [6] was “inactive” each time. For the same molecule, the Potency entry in assay [8], in assay [10] and in assay [9] was “inactive” throughout.
Consider `CCN1C(=O)c2ccccc2C1Nc1ccc(OCCN2CCCCC2)cc1` (stereo not drawn), for which the Potency result in [1], in [2], in assay [3], in assay [4], in [5] and in [6] was “inactive” in each case. Besides, the Potency result in [7], in [10] and in assay [9] was “inactive” in each case.
As for `O=C1CCCc2c(O)cccc21`, the Potency entry in [1], in [2], in assay [3], in [4], in [5] and in assay [6] was “inactive” in each case. Moreover, the Potency entry in assay [7], in [10] and in assay [9] was “inactive” throughout.
For the molecule `O=C(O)[C@@H](O)[C@H](O)[C@H](O)[C@@H](O)C(=O)O`, the Potency entry in assay [1], in assay [2], in [3], in assay [4], in assay [5] and in assay [6] was “inactive” in each case. Besides, the Potency entry in assay [7], in [10] and in assay [9] was “inactive” throughout.
Regarding `CO/N=C(/C(=O)N[C@@H]1C(=O)N2C(C(=O)O)=C(Cn3nnc(C)n3)CS[C@H]12)c1csc(N)n1`, the Potency result in assay [1], in assay [2], in [3], in [4], in assay [5] and in assay [6] was “inactive” throughout. Moreover, the Potency entry in assay [7], in assay [10] and in assay [9] was “inactive” in each case.
In the case of `CC(=O)N(c1onc(C)c1C)S(=O)(=O)c1ccc(N)cc1`, the Potency entry in [1], in [2], in assay [3], in [4], in [5] and in assay [6] was “inactive” throughout. The Potency entry in [8], in assay [10] and in assay [9] was “inactive” in each case.
With `CCNC(=O)[C@@H]1CCCN1C(=O)[C@H](CCCN=C(N)N)NC(=O)[C@H](CC(C)C)NC(=O)CNC(=O)[C@H](Cc1ccc(O)cc1)NC(=O)[C@H](CO)NC(=O)[C@H](Cc1c[nH]c2ccccc12)NC(=O)[C@H](Cc1cnc[nH]1)NC(=O)[C@@H]1CCC(=O)N1` ([pGlu]HWSYGLRP-NHEt), the Potency entry in assay [1], in [2], in [3], in assay [4], in assay [5] and in assay [6] was “inactive” each time. In addition, the Potency result in [8], in assay [10] and in assay [9] was “inactive” each time.
In the case of `CCCCNc1ccc(C(=O)OCCN(CC)CC)cc1`, the Potency result in assay [1], in assay [2], in assay [3], in assay [5], in [6] and in [7] was “inactive” in each case. The Potency result in assay [8], in assay [10] and in assay [9] was “inactive” in each case.
Consider `C/C(=C(/OCCOc1ccc(Cl)cc1)c1ccc(Cl)cc1Cl)n1ccnc1`, for which the Potency in assay [1] was 21.1 µM (active). Moreover, the Potency result in assay [2], in assay [3], in assay [4], in assay [5], in [8] and in assay [9] was “inactive” throughout.
Turning to `O=C(Oc1ccccc1)c1ccccc1O`, the Potency result in assay [1], in assay [2], in assay [3], in assay [5], in assay [6] and in [7] was “inactive” in each case. Further, the Potency result in assay [8], in assay [10] and in assay [9] was “inactive” throughout.
Turning to `C[C@@]12CCC[C@H]1[C@@H]1CC[C@H]3C[C@@H](O)CC[C@]3(C)[C@H]1CC2`, the Potency entry in assay [1], in assay [2], in [3], in [4], in assay [6] and in assay [7] was “inactive” each time. For the same molecule, the Potency result in assay [8] and in [9] was “inactive” throughout.
In the case of `CO[C@@]1(NC(=O)CSC[C@@H](N)C(=O)O)C(=O)N2C(C(=O)O)=C(CSc3nnnn3C)CS[C@@H]21`, the Potency result in assay [1], in [2], in [3], in assay [4], in [6] and in assay [7] was “inactive” throughout. For the same molecule, the Potency entry in [8] and in [9] was “inactive” each time.
With `Nc1nc2ccccc2n1Cc1ccc(F)cc1`, the Potency result in assay [1], in assay [2], in assay [3], in assay [4], in [5] and in [7] was “inactive” throughout. Also, the Potency entry in assay [9] was “inactive”.
`CC(C)OP(=O)(CP(=O)(OC(C)C)OC(C)C)OC(C)C`: the Potency entry in assay [1], in assay [2], in assay [3], in [4], in assay [5] and in [7] was “inactive” in each case. The Potency entry in [9] was “inactive”.
For the molecule `Cc1cc2nc3ccc(=[N+](C)C)cc-3sc2cc1N`, the Potency in [1] is 1.33 µM (active); in assay [2] it was 17.4 µM (active); in assay [3], 10.6 µM (active); in [5], 2.99 µM (active); in [6], 10.9 µM (active); in assay [7], 5.96 µM (active). The Potency in assay [8] is 1.33 µM (active); in assay [10] it was 15.5 µM (active); in assay [9], 2.99 µM (active).
`O=c1[nH]c(=O)n([C@H]2O[C@H](CO)[C@@H](O)[C@@H]2O)cc1/C=C\Br`: the Potency entry in assay [1], in [2], in [3], in assay [4], in [6] and in [7] was “inactive” in each case. Moreover, the Potency entry in assay [8], in [10] and in assay [9] was “inactive” throughout.
Take `c1ccc2c(c1)CCc1ccccc1N2`: the Potency entry in assay [1], in assay [2], in [3], in assay [5], in [6] and in assay [7] was “inactive” throughout. Moreover, the Potency entry in [8], in [10] and in [9] was “inactive” throughout.
For the molecule `O=C(c1ccco1)N1CCNCC1`, the Potency entry in assay [1], in [2], in assay [3], in [4], in assay [6] and in assay [7] was “inactive” throughout. Besides, the Potency result in [8], in assay [10] and in [9] was “inactive” each time.
